The values below come from PubChem BioAssay.

Each structure is given as a SMILES string. Activity calls are given as the source filed them.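 The calls were made as follows: active = inhibition of the reporter signal at or above 50%; inactive = inhibition below 50%.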

The term inhibition denotes the drop in the measured response relative to a control, in per cent.

A short description of the assay: inhibitors of poly I:C-induced TLR3 signaling, primary screen, cell-based, poly I:C stimulus, luciferase, 10K MLSCN set (AID 602277). Conditions: HEK293-TLR3 RL24 IRF3 luciferase reporter, at 10 µM, hits give high values. (A reporter such as luciferase makes a cellular process visible.)
As for `CCOC(=O)C1SC2(C(F)F)CC1(O)c1c(c(OC)c3occc3c1OC)O2` (stereo not given), the inhibition is 14.4% (inactive).

For the compound `Cc1ccc(C(=O)C2CN3CCC2CC3)cc1` (stereo not given), the inhibition is 43.4% (inactive).

Regarding `C=CCn1c(O)c(C(C)=NCCCO)c(=O)[nH]c1=O`, the inhibition was 16.8% (inactive).

Take `CC1CCC(C(=O)NC(C(=O)N2CCC3(CC2)OCCO3)C(C)C)CC1` (stereo not given): the inhibition was 20.1% (inactive).

In the case of `CCCCNC(=O)c1c(N)n(CCCOC)c2nc3ccccc3nc12`, the inhibition was -28.3% (inactive).

As to `O=C1CC(c2ccccc2)CC(O)=C1C=NCCN1CCN(C(=O)Cc2ccccc2)CC1` (stereo not given), the inhibition was 25.9% (inactive).

`O=C(c1ccncc1)C12CN3CN(CN(C3)C1)C2`: the inhibition was 30.7% (inactive).

On to `CCOc1ccc(-n2c(O)c(C=NCCN(CC)CC)c(=O)[nH]c2=O)cc1`, for which the inhibition is 1.28% (inactive).

As for `COc1ccc(OC)c(N2C(=O)NC(=O)C(CCc3ccncc3)(CCc3ccncc3)C2=O)c1`, the inhibition was 12% (inactive).

On to `CC(C)OCCCNC(=O)c1c(N)n(CC2CCCO2)c2nc3ccccc3nc12` (stereo not given), for which the inhibition was 19.9% (inactive).

With `COc1ccccc1N1CCN(Cc2c(F)cccc2F)CC1`, the inhibition is 27.3% (inactive).

In the case of `O=C(c1ccc2nc(-c3ccco3)c(-c3ccco3)nc2c1)N1CCC2(CC1)OCCO2`, the inhibition is -7.99% (inactive).

Regarding `CC(=NCCCO)c1c(O)n(Cc2ccccc2)c(=O)[nH]c1=O`, the inhibition is 11% (inactive).

On to `CCN1c2nc3ccccn3c(=O)c2CC2(C(=O)N(C)C(=O)N(C)C2=O)C1C` (stereo not given), for which the inhibition is 19.6% (inactive).

`Cc1cccc(-n2c(O)c(C=NCCCN3CCOCC3)c(=O)[nH]c2=O)c1C`: the inhibition is 3.78% (inactive).
